# Data reported in PubChem BioAssay AID841 (Emory University Molecular Libraries Screening Center, 2007).
# Screen size: about 140,000 compounds; about 2,100 (1.5%) were called active. This is one part of a sample in which actives are shown more often than they occur. Values without a mark were called inactive. No stated cut-off is given here; in the data, active means protection mostly above about 24% (no sharp cut-off); inactive means mostly below about 26%.
# Experiment: blockers of measles virus-induced cell death – single point, MLSMR library, absorbance, measles RdRp inhibitor project, primary screen (AID 841)
# Conditions: Measles virus-infected cells, CPE protection, at 4 µM, active compounds read high
row,SMILES,protection (pct of control)
1,Cn1c2c(c(=O)n(C)c1=O)[C@@H]1c3c(ccc4ccccc34)OC[C@@H]1CO2,38.9% (active)
2,COC(=O)c1ccc(C(=O)OC)c(NC(=S)N2CCN(c3cc(Cl)ccc3C)CC2)c1,6.62%
3,Cc1cc(C(=O)CSc2nc(N)cc(=O)[nH]2)c(C)n1-c1cccc(F)c1,24.8%
4,N=C(N)SCc1cccc2ccccc12,32.9%
5,CC(=O)c1ccc(N2CCN(C(=O)c3ccc4nc[nH]c4c3)CC2)cc1,20.3%
6,Cc1ccnc(N2CCCC(C(=O)Nc3cc(F)ccc3C)C2)n1 (centres undefined),46.4% (active)
7,COC(=O)C1=CN(C)C=C(C(=O)OC)C1c1ccc(Cl)cc1Cl,4.66%
8,Cc1ccc2[nH]c(C(=O)O)c(NC(=O)c3ccccc3[N+](=O)[O-])c2c1,14.1%
9,COc1ccc(OC)c(-n2nnnc2SCC(=O)Nc2cc(C)ccc2OC)c1,17.2%
10,CCC(C)(C)C1CCC(=NNC(=O)c2ccc(Br)o2)CC1 (centres undefined),39% (active)
11,C/C(=N\NC(=O)Cc1ccc(F)cc1)c1ccc(F)cc1,16.1%
12,CCCCCC(=O)NC(=S)NNC(=O)c1ccc([N+](=O)[O-])cc1,3.27%
13,COc1ccc(Cl)cc1C(=O)NCC#N,16.7%
14,O=C(CN1CCCCCC1)N1c2ccccc2Sc2ccc(C(F)(F)F)cc21,27.8% (active)
15,Cc1cc(=O)n2nc(N3CCCC(C(=O)NCCC4=CCCCC4)C3)sc2n1 (centres undefined),38.4% (active)
16,CCCCCCOC(=O)NCC(O)c1ccccc1 (centres undefined),31.3% (active)
17,COC(=O)[C@H](Cc1ccccc1)NC(=O)N1CC(C)OC(C)C1 (some centres undefined),13.1%
18,CC(C)(C)C1CCC(=NNC(=O)c2ccc(Br)o2)CC1 (centres undefined),3.96%
19,Cc1ccc(SCCC(=O)OCC(=O)Nc2ncc(Cl)cc2Cl)cc1,25.6%
20,COc1ccc(Cl)cc1C(=O)NCc1cn(C)nc1C,42.3% (active)

row,SMILES,protection (pct of control)
1,Cc1ccc(N=C2NC(=O)c3cccc([N+](=O)[O-])c32)cc1,8.24%
2,CCOC(=O)NCc1ccc2c(c1)OCO2,22%
3,O=C(Cc1ccc(-n2c(=O)[nH]c3ccccc3c2=O)cc1)N1CCN(c2cccc(Cl)c2)CC1,2.23%
4,C=CCN(c1ccc(C(=O)Nc2cc(C)cc(C)c2)cc1)S(C)(=O)=O,12.6%
5,CC1(C)CCc2nc(SCc3ccccc3)c(C#N)cc2C1,17.7%
6,O=C(CCc1[nH]c2ccccc2c1Sc1ccccc1)N(CCO)CCO,8.37%
7,COc1ccc(C(=O)Nc2sc(C)c(C)c2CN2CCOCC2)cc1,13.1%
8,CCOc1ccc(NC(=O)c2ccc(CSc3nnnn3C)cc2)cc1,10.1%
9,CCC(=O)Nc1sc(C(=O)N2CCCCC2)c(C)c1C#N,34.3% (active)
10,CCc1ccc(-c2cc(C(=O)NN3CCN(C)CC3)c3ccccc3n2)cc1,5.27%
11,COc1ccc(NC(=O)COC(=O)Cn2c(C)nc3ccccc32)cc1OC,50.1% (active)
12,Cc1ccc(-n2ncc3c(Nc4cccc(C(=O)O)c4)ncnc32)cc1,7.56%
13,COc1cc(OC)c(C(=O)Nc2ccccc2-c2ccccc2)cc1OC,39.7%
14,Cc1ccc(S(=O)(=O)N2CCCC2C(=O)OCc2nc3sc(C)c(C)c3c(=O)[nH]2)cc1 (centres undefined),4.09%
15,Cn1ncc2c(Nc3cccc4ccccc34)ncnc21,3.59%
16,O=C(C1CCCO1)N1CCN(C(=S)Nc2cccc(Cl)c2)CC1 (centres undefined),19.2%
17,CCCCC(=O)Nc1ccc2c(c1)OCCO2,11%
18,O=C(N/N=C/c1ccc2c(c1)OCO2)c1ccc(Cn2cc([N+](=O)[O-])cn2)o1,18.3%
19,CCCC(C)C(=O)OCC(=O)Nc1c(Br)cc(C)cc1Br (centres undefined),5.66%
20,Cc1ccc(C(C)(C)C)c(OCCCCN2CCCC2)c1,-0.18%

row,SMILES,protection (pct of control)
1,CCC1S/C(=N/N=C/c2ccco2)NC1=O (centres undefined),7.36%
2,Cc1ccc(-n2c(SCC(=O)Nc3ncc(Cl)cc3Cl)nc3ccccc32)cc1,45.3% (active)
3,CCOC(=O)c1c(C)nc(-c2ccccc2)nc1NC(=O)C(C)C,92.6% (active)
4,CC(C)(C)C(=O)c1cnc(Nc2ccccc2)s1,2.07%
5,COc1ccc(C)cc1NC(=O)CCC(=O)Nc1nnc(C(F)(F)F)s1,11.8%
6,COc1cc(OC)nc(NC(=O)CCl)n1,15.4%
7,COc1cccc(C2SCC(=O)N2c2cccc(C)c2)c1OC (centres undefined),8.06%
8,CCOC(=O)c1sc(NC(=O)CSc2ncccn2)c(C#N)c1C,12.3%
9,O=C(Nc1ccccc1Cl)c1ccccc1S(=O)(=O)c1ccccc1[N+](=O)[O-],2.96%
10,CC1=C(C(=O)Nc2cc(C)ccn2)C(c2cnn(C)c2)C2=C(CC(c3ccccc3)CC2=O)N1 (centres undefined),4.9%
11,CCc1ccc(NC2Nc3cc(C)nn3S2)cc1 (centres undefined),40.8% (active)
12,Cc1c(C(=O)Nc2cccc(Cl)c2)cn2c(nc3ccccc32)c1C#N,8.24%
13,COc1cc(/C=C2/C(=O)ON=C2C)ccc1OCc1ccccc1F,6.29%
14,Cc1cccc(Nc2nc3c(S(=O)(=O)c4ccccc4)nnn3c3ccccc23)c1C,4.8%
15,CCc1ccc(Oc2coc3cc(OC(=O)c4cc5ccccc5oc4=O)ccc3c2=O)cc1,5.53%
16,COc1ccc2c(c1)cc1n2CCN=C1NN,25.1% (active)
17,Cc1ccc(S(=O)(=O)N(C)C)cc1NC(=O)COC(=O)c1c(C)noc1C,9.42%
18,Cc1cc(C)c(C2C3=C(Nc4c2c(C)nn4-c2ccccn2)c2ccccc2C3=O)c(C)c1 (centres undefined),7.66%
19,O=C(CSc1ncn[nH]1)Nc1nsc(-c2ccccc2)n1,2.9%
